# TGFb inhibitor: TGF-b pathway inhibition; HepG2 CAGA-GFP TGF-b/SMAD3 reporter, GFP fluorescence, 18 h; TGF-beta stimulated, 500 pg/mL final; Potency, µM (titrated, usually from 46.1 µM), for inactives: at the top dose activity, negative = inhibition, usual class: inhibitors; actives 1.2% (n = 410,000); note: % is set by controls: 0 for no effect and ±100 for the full control effect; nearly all actives have a fitted effect of over 65% in size
#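 TGF-beta reporter screen: HEPG2 CAGA-GFP, 1% FBS, 500 pg/mL TGF-beta final, 18 h; per-cell GFP summed per well; curves fitted and categorized by class.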
# 12-LOX inh: ALOX12 (human) lipoxygenase inhibition; P18054; purified 12hLO, xylenol orange hydroperoxide absorbance; Potency, µM (top dose mostly 108 µM), for inactives: at the highest dose activity change, negative = inhibition, actives largely listed as inhibitors; actives 1.1% (n = 580,000); note: % is set by controls: 0 for no effect and ±100 for the full control effect
# Target sequence (P18054 whole entry, looked up): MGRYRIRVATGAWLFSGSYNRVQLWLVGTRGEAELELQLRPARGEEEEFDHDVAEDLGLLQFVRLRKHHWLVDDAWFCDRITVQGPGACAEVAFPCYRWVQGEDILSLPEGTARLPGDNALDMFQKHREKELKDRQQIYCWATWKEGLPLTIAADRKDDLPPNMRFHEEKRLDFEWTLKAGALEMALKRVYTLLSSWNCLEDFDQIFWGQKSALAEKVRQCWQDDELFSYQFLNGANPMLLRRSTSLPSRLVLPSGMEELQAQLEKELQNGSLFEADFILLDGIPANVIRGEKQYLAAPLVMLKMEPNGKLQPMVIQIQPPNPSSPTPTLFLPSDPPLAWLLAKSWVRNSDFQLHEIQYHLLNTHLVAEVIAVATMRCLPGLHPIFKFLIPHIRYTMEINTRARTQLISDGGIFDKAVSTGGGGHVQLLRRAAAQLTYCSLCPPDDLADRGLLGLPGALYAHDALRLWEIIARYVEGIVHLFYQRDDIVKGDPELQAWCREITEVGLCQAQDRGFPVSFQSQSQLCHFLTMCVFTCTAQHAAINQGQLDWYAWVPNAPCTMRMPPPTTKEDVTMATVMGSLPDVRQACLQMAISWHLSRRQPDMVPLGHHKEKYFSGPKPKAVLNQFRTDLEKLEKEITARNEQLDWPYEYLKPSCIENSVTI
#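 Hydroperoxide product was detected by ferrous iron/xylenol orange as the 573 to 405 nm absorbance ratio. Arachidonic acid at 40 uM (final) was turned over for 30 min at room temperature by 150 nM human 12hLO, pH 7.0 Hepes buffer, after 15 min compound preincubation.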
# ATXN viability: cell viability loss in ATXN counter-screen; S2 cells (HEK-293 line with an ATXN2-luciferase reporter) viability, CellTiter-Fluor protease fluorescence, 24 h; Potency, µM (doses to about 56.7 µM), most hits filed as cytotoxic; actives 0.49% (n = 400,000); note: nearly all actives have a fitted effect of over 40% in size
# ATXN2 expr inh: inhibitors of ATXN2 expression; HEK-293 ATXN2-luciferase reporter, luminescence, 24 h; Potency, µM (titrated, usually from 57 µM), for inactives: at the highest dose activity change, negative = inhibition, most hits filed as inhibitors; actives 0.72% (n = 360,000); AID 1745845; note: % is set by controls: 0 for no effect and ±100 for the full control effect; nearly all actives have a fitted effect of over 55% in size
#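 ATXN2-luciferase reporter cells (luciferase flanked by upstream and downstream ATXN2 gene portions) were treated 24 h at 37 °C with compounds at up to 57 uM. SteadyGlo luminescence gave expression; GF-AFC fluorescence gave viability.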
# HepG2 tox: kills HepG2 cells in TGF-b inhibitor counter-screen; actives 0.76% (n = 410,000); AID 588856; HepG2 CAGA-GFP viability, ATP luminescence, 18 h; Potency, µM (highest dose often 46.1 µM), without a hit: top-dose activity change, negative = cytotoxicity, hits mostly cytotoxic
#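 HepG2 CAGA-GFP cells (1000/well, DMEM with 1% FBS) received compound, then TGF-beta at 500 pg/mL final, and were incubated 18 hours at 37 degrees C. Viability was read by CellTiter-Glo luminescence. Media-only wells were set as complete cell-killing and DMSO as no toxicity.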
# Active calls of the source: *; i = inactive; ? = inconclusive; · = not tested or not shown; [ ] = another dose, or the depositor's remark. Only some compounds are listed: those with a hit (about 2.7% of all), similar ones and a draw of the others. Calls come from the whole dose curve; as a rule, active = well fitted curve in the direction sought with a large enough effect; inconclusive = small, poorly fitted or top-dose-only effect, or another doubt; inactive = no such curve, though single readings can be large; an effect the other way counts as inactive or inconclusive. Potency is the fitted concentration of half-maximal effect.
SMILES,TGFb inhibitor,12-LOX inh,ATXN viability,ATXN2 expr inh,HepG2 tox
CN(C)c1ccc(/C=C/c2cc[n+](C)cc2)cc1,52.9%,1µM*,?,-38.3%,-24.4%
NS(=O)(=O)N1CCCC(c2nc3ccccc3o2)C1 (centres undefined),·,40.2%,·,·,·
COCCNC(=O)C(C)[C@@H]1CC[C@@]2(C)CC[C@H](NC(=O)c3cnccn3)[C@@H](C)[C@@H]2[C@H]1O (some centres undefined),·,-10.1%[176 µM],·,·,·
NC(=O)c1ccc(Cn2c(C(=O)c3cc(Cl)c(N)c(Cl)c3)c3ccccc3[n+]2[O-])cc1,-19.4%,17.8µM*,?,-12.3%,-19.1%
NC(=S)NN=C(Cc1ccccc1)Cc1ccccc1,?,11.2µM*,?,-27.5%,-46.1%
Fc1ccc(/C=N/Nc2cccc(Cl)c2)cc1F,·,3.98µM*,·,·,·
CCOC(=O)c1ccc(N2N=C(C)/C(=C/C=C/c3ccco3)C2=O)cc1,0.0%,-15.4%,?,-7.2%,-19.0%
O=C(CCC(=O)OCC(=O)c1ccccc1)NC1CCCCC1,?,10.4%,i,1.2%,5.62µM*
CCOC(=O)/C=C1\NC(=O)C(C)S1 (centres undefined),12.2%,-10.4%,i,-0.3%,3.5%
CC(C)=CCc1c(O)cc(O)c2c(=O)c3c(CC=C(C)C)c(O)ccc3oc12,3.98µM*,·,25.1µM*,?,15.8µM*
COc1ccc(C=C2OC(=O)C(C(C)=O)=C2O)cc1,4.3%,44.7µM*,i,·,-3.6%
CC1(C)CC2CC(C)(CN2S(=O)(=O)c2ccc(C(=O)Nc3ccc(S(=O)(=O)N4CCOCC4)cc3)cc2)C1 (centres undefined),-9.8%,-15.9%,i,?,-0.6%
O=c1c(-c2ccc(O)cc2)coc2cc(O)cc(O)c12,27.6%,?,i,93.4%,-6.3%
O=c1c(-c2ccccc2)nnc2sc(-c3ccc(Cl)cc3)nn12,·,-16.6%,·,·,·
Cc1ccnc(N/N=C/c2ccccc2)n1,10.4%,-6.0%,i,-22.3%,-28.9%
N#C/C(C(=O)N1CCOCC1)=C1\Nc2ccccc2S1,-10.6%,-2.1%,i,17.9%,5.6%
COc1ccc(C(=O)N[C@H]2CC[C@]3(C)CCC([C@H](C)C(=O)N4CCC(C)CC4)[C@H](O)[C@H]3[C@@H]2C)cc1 (some centres undefined),·,29.6%,·,·,·
COc1ccc(Cn2c(SCc3ccc(C(=O)NC4CCCC4)cc3)nc3ccncc32)cc1,?,2.9%,?,?,-58.6%
CC1CS(=O)(=O)N(c2ccc(S(=O)(=O)NCc3cccnc3)cc2)C1=O (centres undefined),·,21.7%,·,·,·
CCCCc1ccc(NC(=S)NCCc2ccc(Cl)cc2)cc1,·,31.6µM*,·,·,·
CCOc1ccc(S(=O)(=O)N2CCC(C(=O)NCc3ccco3)CC2)cc1,0.0%,4.0%,i,-8.0%,-33.6%
Cc1cccc(NC(=S)NCCSc2ccc(Cl)cc2)c1,?,?,i,-19.3%,2.51µM*
Cc1cc(C(=O)CN2C(=O)c3ccccc3S2(=O)=O)c(C)n1-c1ccccc1,-5.9%,?,i,4.47µM*,-4.2%
COc1ccccc1N1CCN(C(=O)c2cc3c(C)nc4ccccc4c3o2)CC1,?,11.7%,?,20µM*,-20.3%
CC(=O)Nc1cccc(-c2nc(-c3c(C)noc3C)cc3c2cc(-c2ccccc2)n3C)c1,·,-7.2%[176 µM],·,·,·
SMILES,TGFb inhibitor,12-LOX inh,ATXN viability,ATXN2 expr inh,HepG2 tox
Fc1ccc(-c2cnc(COc3ccc(Cl)cc3)o2)cc1,·,14.1µM*,·,·,·
COc1ccc(OCCn2c(C(C)Oc3ccccc3)nc3ccccc32)cc1 (centres undefined),12.6µM*,-22.0%,i,-21.2%,-37.5%
COc1ccc(C2c3c(-c4ccccc4O)n[nH]c3C(=O)N2CCO)cc1OC (centres undefined),·,22.4%,·,·,·
C#CCOCCOCCOCCNc1nc(N2CCN(C(=O)CCCCCCCCCCNC(=O)[C@H](CO)n3cc(CCCSC)nn3)CC2)nc(N2CCN(C(=O)CCCCCCCCCCNC(=O)[C@H](CCCCN)n3cc(CCO)nn3)CC2)n1,-16.3%,?,?,-17.9%,-24.9%
CC(C)(C)S(=O)N1Cc2cc(C(=O)NCc3ccc4c(c3)OCO4)nc(-c3cccc(-c4cc5ccccc5o4)c3)c2[C@@H]1CCO (some centres undefined),?,?,·,22.4µM*,-65.0%
C=CCSc1nc2sc3c(c2c(=O)n1CC)CCc1ccccc1-3,?,7.08µM*,i,-7.9%,-3.6%
CCC(C)(C)n1nnnc1C(c1cccnc1)N1CCCc2ccccc21 (centres undefined),10.5%,-27.0%,i,-9.8%,-33.0%
COc1ccc(C(NC(=O)/C=C/c2ccco2)c2ccc(OC)c(OC)c2)cc1 (centres undefined),7.9%,44.7µM*,?,3.7%,6.7%
CCn1c(C(O)c2ccccc2)nc2ccccc21 (centres undefined),0.2%,21.4%,i,-1.7%,0.8%
Cc1ccc(C(C)C)c(OC(=O)c2ccc(C#N)cc2)c1,·,9.9%,·,·,·
CCN1C(=O)/C(=C/c2nc3ccccc3c(=O)n2-c2ccccc2)c2ccccc21,5.7%,9.6%,?,?,15.8µM*
COc1cc(/C=C2\SC(=S)N(NC(=O)c3cccnc3)C2=O)ccc1O,-9.3%,?,31.6µM*,·,-10.3%
CC(=O)NC1=NN(C(C)=O)C(c2cc(Br)ccc2OCc2ccc(C)cc2)S1 (centres undefined),·,-22.8%,·,·,·
COc1ccc(CCNC(=O)Nc2ccc3c(c2)c(=O)n(C)n3Cc2ccc(Cl)cc2)cc1OC,6.0%,?,i,?,-12.1%
S=C(NCc1ccco1)N1CCN(c2ccccc2Cl)CC1,11.2%,-18.4%,i,23.0%,-12.9%
OCc1ccccc1-c1nc2ccccc2s1,·,-1.5%,·,·,·
